Potency and affinity values are given separately.
Legend:
Staphylococcus aureus = details: Concentration 32 ug.mL-1;; ASSAY_TEST Inhibition of Bacterial Growth; detection method Absorption (OD600); MEDIA CAMHB; plate type 384well; NBS; CORNING #3640; time 18 hr
Escherichia coli = details: Concentration 32 ug.mL-1;; ASSAY_TEST Inhibition of Bacterial Growth; detection method Absorption (OD600); MEDIA CAMHB; plate type 384well; NBS; CORNING #3640; time 18 hr

Compound | Inhibition (Staphylococcus aureus) [%] | Inhibition (Escherichia coli) [%]
COc1ccc(NC(=O)Cn2nc3cc(C)nc(Nc4ccc(F)cc4)n3c2=O)cc1F | 9.09 | -0.97
Cc1ccc(Cl)cc1NC(=O)CSc1nc2ccccc2n2c(C(C)C)nnc12 | 0.87 | -1.5
Cc1cccc(Sc2nccn3c(=O)n(CC(=O)N4CCN(c5ccccc5)CC4)nc23)c1 | 12.14 | -10.39
Cc1ccc(NC(=O)Cn2c(=O)c3nnc(C)n3c3ccccc32)cc1C | 17.12 | 0.02
Cc1ccc(C)c(NC(=O)Cn2nc3ccc(-c4ccccc4)nn3c2=O)c1 | -0.8 | -9.05
Cc1ccc(CNC(=O)CSc2nnc3c(=O)n(-c4ccccc4)ccn23)cc1 | 12.76 | 0.71
O=S(=O)(Nc1ccc2c(c1)OCCO2)c1ccc2nncn2c1 | 11.97 | -4.23
Cc1ccc(NC(=O)c2ccc3nnc(SCC(=O)Nc4ccc(Br)cc4)n3c2)cc1 | -2.55 | -1.72
CC(=O)c1ccc(NC(=O)Cn2nc3c4cc(-c5ccc(Cl)cc5)nn4ccn3c2=O)cc1 | 8.4 | 0.52
O=C(Cn1nc2ccc(Sc3cccc(F)c3)nn2c1=O)Nc1cccc(Cl)c1 | -0.09 | -4.86
COc1ccc(NC(=O)Cn2nc3c4cc(-c5cc(C)ccc5C)nn4ccn3c2=O)c(OC)c1 | 3.39 | 3.2
CC(C)Cc1ccc(S(=O)(=O)Nc2ccc3nncn3n2)cc1 | 13.61 | 2.12
COc1cc(NC(=O)Cn2nc3c(Sc4cccc(F)c4)nccn3c2=O)cc(OC)c1 | 9.3 | -0.8
O=c1c2sccc2n2c(=O)n(Cc3ccc(F)cc3)nc2n1CCc1ccccc1 | 10.13 | 2.04
Cc1c(Cl)cccc1-n1ccn2c(=O)n(Cc3ccc(Cl)cc3)nc2c1=O | 9.17 | -7.56
CC(C)Sc1ccc2nn(CC(=O)Nc3ccc(Cl)cc3F)c(=O)n2n1 | 9.58 | -1.02
COc1ccc(-c2cc3c4nn(CC(=O)Nc5ccccc5Cl)c(=O)n4ccn3n2)cc1 | -2.84 | -5.57
Cc1ccc(NC(=O)c2ccc3nnc(SCC(=O)Nc4ccc(F)cc4)n3c2)cc1 | 14.37 | 5.45
C=Cc1ccc(Cn2nc3c(=O)n(-c4cccc(Cl)c4C)ccn3c2=O)cc1 | -2.71 | -4.95
COc1cc(NC(=O)Cn2nc3n(CCc4ccccc4)c(=O)c4ccccc4n3c2=O)cc(OC)c1 | 8.09 | -2.27
CC(C)c1nnc2c(=O)n(CC(=O)Nc3ccc(Br)cc3F)c3ccccc3n12 | 7.11 | 1.53
CCc1nnc2c(S(=O)(=O)N(Cc3ccccc3F)c3ccc(F)cc3)cccn12 | 1.79 | -1.76
COc1cccc(-n2ccn3c(SCC(=O)N4CCN(c5ccc(F)cc5)CC4)nnc3c2=O)c1 | 6.4 | -17.03
CCCNC(=O)CSc1nnc2c(=O)n(-c3ccc(F)cc3)ccn12 | -5.35 | -1

Compound | Inhibition (Staphylococcus aureus) [%] | Inhibition (Escherichia coli) [%]
O=c1c2nnc(SCc3ccccc3F)n2ccn1-c1ccc(F)cc1 | 19.41 | -3.23
Cc1nc(-c2ccccn2)cc2nn(CC(=O)Nc3ccccc3C(F)(F)F)c(=O)n12 | 2.98 | -9.66
CCOc1ccc(-n2ccn3c(SCC(=O)Nc4ccccc4C(F)(F)F)nnc3c2=O)cc1 | 16.73 | 2.18
O=C(CSc1nnc2c3cc(-c4ccc(F)cc4)nn3ccn12)NCCc1ccccc1 | 4.82 | -7.39
COc1ccc(NC(=O)Cn2nc3ccc(SCc4ccc(Cl)cc4)nn3c2=O)cc1Cl | -4.58 | -11.11
COc1cc(OC)c(NC(=O)Cn2nc3ccc(Sc4cccc(F)c4)nn3c2=O)cc1Cl | 4.57 | -1.59
CCC(Sc1nnc2c(=O)n(-c3cccc(OC)c3)ccn12)C(=O)Nc1cc(OC)cc(OC)c1 (configuration not stated) | 13.02 | -6.26
COc1ccc(-c2cc3c4nn(CC(=O)Nc5ccc6c(c5)OCO6)c(=O)n4ccn3n2)cc1 | 8.96 | 6.89
COc1ccccc1Cn1c(=O)c2sccc2n2c(=O)n(Cc3ccccc3)nc12 | 4.84 | -5.32
COc1ccc(Cl)cc1NC(=O)Cn1nc2c3cc(-c4ccc(C)c(C)c4)nn3ccn2c1=O | -18.41 | -23.9
CSc1cccc(NC(=O)Cn2nc3c(Sc4cccc(F)c4)nccn3c2=O)c1 | 2.75 | -0.46
Cc1ccc(N(Cc2ccccc2F)S(=O)(=O)c2ccc3nncn3c2)cc1 | -11.4 | -11.46
CC1CCN(C(=O)Cn2nc3n(Cc4ccco4)c(=O)c4sccc4n3c2=O)CC1 | 1.87 | -2.27
CCOC(=O)c1ccc(NC(=O)Cn2nc3c(SCc4ccc(Cl)cc4)nccn3c2=O)cc1 | -2.95 | -14.83
CCC(Sc1nnc2c(=O)n(-c3cccc(OC)c3)ccn12)C(=O)Nc1ccccc1C (configuration not stated) | -3.13 | -2.17
COc1ccccc1-n1ccn2c(SCC(=O)Nc3ccc(F)cc3F)nnc2c1=O | -4.28 | 0.2
O=c1n(Cc2cc(F)cc(F)c2)nc2ccc(-c3ccccc3)nn12 | 8.62 | -1.58
COc1cccc(-n2ccn3c(SCC(=O)Nc4ccccc4F)nnc3c2=O)c1 | 8.86 | -8.93
O=c1c2nnc(SCc3ccccc3)n2ccn1-c1ccc(Br)cc1 | 12.69 | -3.8
CCOc1ccc(C(=O)CSc2nnc3c(=O)n(-c4ccc(F)cc4)ccn23)cc1 | 23.03 | 1.42
Cc1ccc(NC(=O)Cn2c(=O)c3nnc(C(C)C)n3c3ccccc32)cc1 | -2.26 | 0.43
COc1cc(NC(=O)Cn2nc3ccc(SC4CCCCC4)nn3c2=O)cc(OC)c1 | -2.94 | -6.19
Cc1ccccc1NC(=O)Cn1nc2c(SC3CCCCC3)nccn2c1=O | 1.84 | -9.01
O=C(CSc1nnc2c(=O)n(-c3ccccc3)ccn12)Nc1ccc(Br)cc1 | 5.51 | -4.01

Compound | Inhibition (Staphylococcus aureus) [%] | Inhibition (Escherichia coli) [%]
CCN(CCCNC(=O)CCc1nnc2ccc(-c3ccccc3)nn12)c1ccccc1 | 5.66 | 4.87
CCCc1nnc2c(=O)n(CC(=O)Nc3ccc(Br)cc3)c3ccccc3n12 | 11.05 | 2.53
Cc1ccc(-c2ccc3nnc(CCC(=O)NCc4ccc(C(F)(F)F)cc4)n3n2)cc1C | 17.72 | 1.8
Cc1nnc2ccc(S(=O)(=O)N(Cc3cc(F)cc(F)c3)c3ccc(F)cc3)cn12 | 1.57 | -3.09
O=C(Cn1nc2c(Oc3ccccc3)nccn2c1=O)Nc1ccc2c(c1)OCO2 | 2.59 | -7.1
Cc1cc(C)cc(N(Cc2cccc(F)c2)S(=O)(=O)c2cccn3c(C)nnc23)c1 | 2.22 | -5.24
CCCCc1ccc(NC(=O)Cn2c(=O)c3nnc(CCC)n3c3ccccc32)cc1 | 2.94 | -1.42
Cc1nnc2c(S(=O)(=O)N(Cc3ccccc3F)c3ccc(C(C)C)cc3)cccn12 | 11.33 | -2.7
CSc1ccc(CNC(=O)Cn2nc3c(Oc4ccc(C)cc4)nccn3c2=O)cc1 | -14.59 | -5.13
COc1ccc(-c2nc(CSc3nc4ccccc4n4c(C(C)C)nnc34)c(C)o2)cc1OC | -10.5 | 0.54
Cn1c(=O)c2ccc(C(=O)NC3CCCCC3)cc2n2c(=O)n(Cc3cccc(C(F)(F)F)c3)nc12 | 12.74 | -0.17
Cc1cc(C)cc(N(Cc2ccc(F)cc2)S(=O)(=O)c2cccn3cnnc23)c1 | -4.06 | -5.96
COc1ccc(CNC(=O)Cn2nc3c(N4CCN(c5ccccc5C)CC4)nccn3c2=O)cc1 | 6.39 | -3.43
O=c1c2nnc(-c3ccc([N+](=O)[O-])cc3)n2ccn1-c1ccc(F)c(F)c1 | -6.17 | -1.2
CCc1ccccc1NC(=O)Cn1nc2n(CCC(C)C)c(=O)c3sccc3n2c1=O | -2.34 | -9.52
CC(C)c1nnc2c(=O)n(CC(=O)Nc3ccc(Cl)c(Cl)c3)c3ccccc3n12 | 8.95 | 5.48
Cc1ccc(NC(=O)Cn2nc3ccc(SCc4ccc(Cl)cc4)nn3c2=O)cc1 | -0.24 | -6.34
O=C(CCc1nnc2c(N3CCCCC3)nc3ccccc3n12)NCc1ccc(Cl)cc1 | 12.63 | 0.78
COc1cccc(-n2ccn3c(SCC(=O)Nc4cc(Cl)ccc4OC)nnc3c2=O)c1 | 8.75 | -1.77
CC(C)c1ccc(NC(=O)Cn2nc3c(Sc4ccccc4)nccn3c2=O)cc1 | -14.37 | -14.79
O=c1n(Cc2ccc3c(c2)OCO3)nc2c(S(=O)(=O)N3CCCC3)cccn12 | 0.67 | -7.1
Cc1cccc(NC(=O)Cn2nc3c(SC4CCCCC4)nccn3c2=O)c1C | 2.67 | 2.06
CCc1ccccc1Sc1nccn2c(=O)n(CC(=O)N3CCN(c4ccccc4)CC3)nc12 | -10.72 | -11.22

— ChEMBL document CHEMBL4513146, “CO-ADD screening of Karazin Kharkiv National University (Ukraine) compounds”
